Screening data (PubChem)
An excerpt weighted towards active compounds, which were near 2.5% of everything screened.
Pol kappa inh = qHTS for Inhibitors of Polymerase Kappa; purified Pol kappa, fluorescent DNA synthesis assay, 10 min; AID 588579, 2011; Potency, µM (doses to about 107 µM), for the others: at the top dose activity, negative = inhibition, hits mostly inhibitors; actives 0.53% (n = 400,000); DNA polymerase kappa (Homo sapiens), Q9UBT6; also: % is scaled to controls: 0 for no effect and ±100 for the full control effect
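Inhibition of 10 nM Pol kappa is measured by a fluorescent read-out at 0 and 10 min following addition of 50 nM substrate (final), with a 15-min room-temperature compound preincubation.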
POLB inh = qHTS Assay for Inhibitors of DNA Polymerase Beta | actives 1.3% (n = 340,000) | P06746 | Pol beta primer extension/strand displacement, fluorescence kinetic | AID 485314, 2010 | Potency, µM (titrated, usually from 114 µM), inactives show at the highest dose activity change, negative = inhibition, hits mostly inhibitors; also: % is scaled to controls: 0 for no effect and ±100 for the full control effect
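Pol beta (10 nM) was preincubated with compound for 15 min at room temperature. The reaction was then started with 50 nM substrate and read immediately and after a further 10 min at room temperature.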
L3MBTL1 inh = qHTS Assay for the Inhibitors of L3MBTL1; Lethal(3)malignant brain tumor-like protein 1 (Homo sapiens), Q9Y468; AlphaScreen L3MBTL1–H3K9me1 peptide binding; Potency, µM (doses to about 57.1 µM), for inactives: top-dose activity, negative = inhibition, actives largely listed as inhibitors; actives 0.66% (n = 230,000); AID 485360, 2010; also: % is scaled to controls: 0 for no effect and ±100 for the full control effect; nearly all actives have a fitted effect of over 60% in size
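AlphaScreen assay: L3MBTL1 (50 nM final) was preincubated 30 min at room temperature with biotinylated H3(1-15)K9me1 peptide (75 nM final), then 30 min with library compounds; streptavidin donor and nickel chelate acceptor beads (10 ug/mL final) added, 30 min dark.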
POLI inh = qHTS for Inhibitors of Polymerase Iota; actives 1% (n = 390,000); Potency, µM (top dose mostly 115 µM), inactives show at the highest dose activity, negative = inhibition, most hits filed as inhibitors; DNA polymerase iota (Homo sapiens), Q9UNA4; Pol iota fluorescent replication assay, 10 min
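Fluorescent replication assay read twice, at 0 min and 10 min after adding 50 nM (final) substrate. Enzyme (10 nM) and compounds were first incubated 15 min at room temperature; enzyme-free buffer wells were negative controls.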
APE1 inh = qHTS Assay for Inhibitors of the Human Apurinic/apyrimidinic Endonuclease 1 (APE1); DNA repair nuclease/redox regulator APEX1 (Homo sapiens), P27695; recombinant APE1, TAMRA/BHQ-2 abasic DNA cleavage fluorescence; Potency, µM (highest dose often 65.8 µM), inactives show at the top dose activity change, negative = inhibition, actives largely listed as inhibitors; actives 0.35% (n = 350,000); AID 2517, 2012;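 also: plate controls were vehicle for no effect and reference inhibitor for full effect; nearly all actives have a fitted effect of over 55% in size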
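0.75 nM APE1 + cpd, 15 min RT; start w/ 50 nM TAMRA/BHQ-2 THF-abasic dsDNA; kinetic fluor 525/598 nm ×3 reads @60 s; Δ(read3−read1); normalized to DMSO and NSC13755 control wells.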
POLH inh = qHTS for Inhibitors of Polymerase Eta; DNA polymerase eta (Homo sapiens), Q9Y253; recombinant Pol eta, fluorescent DNA replication assay; Potency, µM (top dose mostly 114 µM), for inactives: at the top dose activity change, negative = inhibition, actives largely listed as inhibitors; actives 1.2% (n = 390,000); AID 588591, 2011; also: % is scaled to controls: 0 for no effect and ±100 for the full control effect
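Fluorescent replication assay: 50 nM final substrate added after a 15 min room-temperature compound preincubation with 10 nM enzyme. Signal taken at 0 min and again at 10 min.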
* = called active by the depositor; ! = a repeat was not active; [ ] = remark or other dose. Calls follow the shape of the dose curve; as a rule, active = well fitted curve in the direction sought with a large enough effect; inconclusive = small, poorly fitted or top-dose-only effect, or another doubt; inactive = no such curve, though single readings can be large; an effect the other way counts as inactive or inconclusive. Potency is read from the fitted curve at half-maximal effect.

`O=C(O)c1cc(-n2cccc2)ccc1N1CCOCC1` gave Pol kappa inh inconclusive, POLB inh 0%, L3MBTL1 inh -16%, POLI inh -28%[58.9 µM], APE1 inh inconclusive and POLH inh 50µM*.
Cc1cccc(NC(=O)CSc2ccc(-c3ccco3)nn2)c1C was read as Pol kappa inh inconclusive, POLB inh inconclusive, L3MBTL1 inh -17%, POLI inh 13µM*, APE1 inh 14% and POLH inh 5%.
For Cc1ccc2[nH]c(O)c(N=NC(=O)c3ccc(NS(=O)(=O)c4cccs4)cc3)c2c1 the results were Pol kappa inh -11%, POLB inh 3%, POLI inh inconclusive, APE1 inh -1% and POLH inh 22µM*.
For CCCS(=O)(=O)c1nc(S(=O)(=O)c2ccc(C)cc2)c(N2CCC3(CC2)OCCO3)s1 the results were Pol kappa inh -6%, POLB inh -1%, POLI inh 33%, APE1 inh -11% and POLH inh -15%.
Screening O=C(C[C@H]1C/C=C\CC[C@@H](Cc2ccc(F)cc2)C(=O)OCCNC1=O)NCCO returned Pol kappa inh 15%, L3MBTL1 inh -2%, POLI inh 1%, APE1 inh 11µM* and POLH inh -7%.
CC(=O)Nc1ccc(NC(=O)c2cccc(-c3cc4ccccc4oc3=O)c2)cc1 was read as Pol kappa inh -14%, POLB inh 16%, L3MBTL1 inh -29%, POLI inh 150%, APE1 inh 19% and POLH inh -13%.
`CC1/C=C/C=C/C=C/C=C/C=C/C=C/C=C/C(OC2OC(C)C(O)C(N)C2O)CC2O[C@@](O)(CC(O)CC(O)C(O)CCC(O)CC(O)CC(=O)OC(C)[C@H](C)C1O)CC(O)C2C(=O)O` (some centres not stated) gave Pol kappa inh 3.5µM* and APE1 inh -27%.
C[C@@H]1O[C@@H](OC[C@H]2O[C@@H](Oc3c(-c4ccc(O)c(O)c4)oc4cc(O)cc(O)c4c3=O)[C@H](O)[C@@H](O)[C@@H]2O)[C@H](O)[C@H](O)[C@H]1O was read as Pol kappa inh 24µM*!, POLB inh 8.9µM*, POLI inh 9%, APE1 inh inconclusive and POLH inh -10%.
COc1cc(/C=C2\SC(=S)N(NC(=O)c3ccccc3OC)C2=O)ccc1O was read as Pol kappa inh -20%, POLB inh 18µM*, POLI inh 50µM*, APE1 inh -16% and POLH inh inconclusive.
`CC1(C)S[C@H]2[C@@H](NC(=O)C(N)c3ccccc3)C(=O)N2[C@H]1C(=O)O` (some centres not stated) gave Pol kappa inh -15%[19.4 µM] and APE1 inh 20µM*.
Screening O=C(NCC1(N2CCCCC2)CCCCC1)c1cccc(S(=O)(=O)Nc2ccc(F)cc2)c1 returned Pol kappa inh 2%, L3MBTL1 inh 8%, POLI inh -23%, APE1 inh -8% and POLH inh -8%.
Screening CC(C)C[C@H](NC(=O)[C@@H]1CCCN1C(=O)[C@H](Cc1ccccc1)NC(=O)[C@H](C)NC(=O)[C@H](CCC(=O)O)NC(=O)[C@H](C)NC(=O)[C@H](CO)NC(=O)[C@H](CCC(=O)O)NC(=O)[C@H](CC(=O)O)NC(=O)[C@H](CCC(=O)O)NC(=O)[C@H](C)NC(=O)CNC(=O)[C@H](CC(N)=O)NC(=O)[C@@H]1CCCN1C(=O)[C@H](Cc1ccc(O)cc1)NC(=O)[C@@H](NC(=O)[C@H](CCCCN)NC(=O)[C@@H](NC(=O)[C@@H]1CCCN1C(=O)[C@@H](N)CCCNC(=N)N)C(C)C)C(C)C)C(=O)N[C@@H](CCC(=O)O)C(=O)N[C@@H](Cc1ccccc1)C(=O)O returned Pol kappa inh -6%[12 µM] and APE1 inh 12%.
Screening COc1cccc(S(=O)(=O)NCC(=O)N2CCCC2)c1 returned Pol kappa inh 5%, POLB inh 2%, L3MBTL1 inh 37%, POLI inh 12%, APE1 inh 8% and POLH inh -7%.
CCO/C(=C/c1sc2ccc(OC)cc2[n+]1CCCS(=O)(=O)[O-])CC was read as Pol kappa inh -13%, POLB inh -1%, POLI inh -16%, APE1 inh -5% and POLH inh -3%.
For O=C(CSc1nc2ccccc2o1)N/N=C/c1ccccc1 the results were Pol kappa inh -6%, POLB inh 19%, L3MBTL1 inh 6%, POLI inh -18%, APE1 inh 1% and POLH inh -10%.
